According to PubChem BioAssay (NCATS):
Records with an inconclusive call do not appear. Where a call stands in place of a potency, no number is given. Active and inactive are the calls of the source. The call rests on the fitted dose curve; in most records, active means well fitted inhibition curve with a large enough effect; inconclusive means small, poorly fitted or top-dose-only effect; inactive means flat fitted curve, though single readings scatter.

How the values were obtained:
Test in all cases: qHTS profiling for inhibitors of Plasmodium falciparum proliferation (AID 504749); further: nearly all actives have a fitted effect of over 60% in size
Details in all cases: P. falciparum in erythrocytes, SYBR Green DNA, 72 h; series mostly up to 28.7 µM
CP335 = system: CP335
Summary of the method: (§1)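 Parasite proliferation within erythrocytes, 72 h exposure. Endpoint: SYBR Green I fluorescence after overnight lysis at room temperature. Controls: 0.29 uM artemisinin, DMSO.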

DFO2036 = system: DFO2036
Summary of the method: as §1

DIV14 = system: DIV14
Summary of the method: as §1

DIV17 = system: DIV17
Summary of the method: as §1

DIV30 = system: DIV30
Summary of the method: as §1

Dd2 = system: Dd2
Summary of the method: as §1

ECU = system: ECU
Summary of the method: as §1

FAB9 = system: FAB9
Summary of the method: as §1

GB4 = system: GB4
Summary of the method: as §1

HB3 = system: HB3
Summary of the method: as §1

ICS = system: ICS
Summary of the method: as §1

JCK = system: JCK
Summary of the method: as §1

N140 = system: N140
Summary of the method: as §1

P93_24 = system: P93_24
Summary of the method: as §1

P94_40 = system: P94_40
Summary of the method: as §1

PAD = system: PAD
Summary of the method: as §1

PC15 = system: PC15
Summary of the method: as §1

PC26 = system: PC26
Summary of the method: as §1

PC49 = system: PC49
Summary of the method: as §1

SC27B = system: SC27B
Summary of the method: as §1
Potency means the concentration at half of the fitted maximal effect.

| SMILES | Potency (CP335) | Potency (DFO2036) | Potency (DIV14) | Potency (DIV17) | Potency (DIV30) | Potency (Dd2) | Potency (ECU) | Potency (FAB9) | Potency (GB4) | Potency (HB3) | Potency (ICS) | Potency (JCK) | Potency (N140) | Potency (P93_24) | Potency (P94_40) | Potency (PAD) | Potency (PC15) | Potency (PC26) | Potency (PC49) | Potency (SC27B) |
| --- | --- | --- | --- | --- | --- | --- | --- | --- | --- | --- | --- | --- | --- | --- | --- | --- | --- | --- | --- | --- |
| O=[N+]([O-])C(Br)(CO)CO | inactive | inactive | inactive | inactive | inactive | inactive | inactive | inactive | inactive | inactive | inactive | inactive | inactive | inactive | inactive | inactive | inactive | inactive | inactive | inactive |
| O=P(O)(O)C(Cl)(Cl)P(=O)(O)O | inactive | inactive | inactive | inactive | inactive | inactive | inactive | inactive | inactive | inactive | inactive | inactive | inactive | inactive | inactive | inactive | inactive | inactive | inactive | inactive |
| S=C=S | inactive | inactive | inactive | inactive | inactive | inactive | inactive | inactive | inactive | inactive | inactive | inactive | inactive | inactive | inactive | inactive | inactive | inactive | inactive | inactive |
| CCC1(c2ccccc2)C(=O)NC(=O)NC1=O | inactive | inactive | inactive | inactive | inactive | inactive | inactive | inactive | inactive | inactive | inactive | inactive | inactive | inactive | inactive | inactive | inactive | inactive | inactive | inactive |
| C[CH2][Hg][S]c1ccccc1C(=O)O | 1350 nM (active) | 2000 nM (active) | 1900 nM (active) | 1510 nM (active) | 4260 nM (active) | 2240 nM (active) | 3160 nM (active) | 5620 nM (active) | 1690 nM (active) | 2240 nM (active) | 1260 nM (active) | 10000 nM (active) | 2240 nM (active) | 2820 nM (active) | 3160 nM (active) | 2820 nM (active) | 4470 nM (active) | 3790 nM (active) | 2240 nM (active) | 3980 nM (active) |
| C=CCN1CC[C@]23c4c5ccc(O)c4O[C@H]2[C@@H](O)C=C[C@H]3[C@H]1C5 | inactive | inactive | inactive | inactive | inactive | inactive | inactive | inactive | inactive | inactive | inactive | inactive | inactive | inactive | inactive | inactive | inactive | inactive | inactive | inactive |
| O=Cc1ccco1 | inactive | inactive | inactive | inactive | inactive | inactive | inactive | inactive | inactive | inactive | inactive | inactive | inactive | inactive | inactive | inactive | inactive | inactive | inactive | inactive |
| CC(Cc1ccccc1)NC=O (stereo not given) | inactive | inactive | inactive | inactive | inactive | inactive | inactive | inactive | inactive | inactive | inactive | inactive | inactive | inactive | inactive | inactive | inactive | inactive | inactive | inactive |
| N#CC1(N2CCCCC2)CCCCC1 | inactive | inactive | inactive | inactive | inactive | inactive | inactive | inactive | inactive | inactive | inactive | inactive | inactive | inactive | inactive | inactive | inactive | inactive | inactive | inactive |
| C=CCN1CCC23c4c5ccc(O)c4O[C@H]2C(=O)CC[C@@]3(O)C1C5 (stereo not given in full) | inactive | inactive | inactive | inactive | inactive | inactive | inactive | inactive | inactive | inactive | inactive | inactive | inactive | inactive | inactive | inactive | inactive | inactive | inactive | inactive |
| O=C(NC(=O)c1c(F)cccc1F)Nc1ccc(Cl)c(Oc2ncc(C(F)(F)F)cc2Cl)c1 | inactive | inactive | inactive | inactive | inactive | inactive | inactive | inactive | inactive | inactive | inactive | inactive | inactive | inactive | inactive | inactive | inactive | inactive | inactive | inactive |
| COC1=CC=C2[C@H]3Cc4ccc(OC)c5c4[C@@]2(CCN3C)[C@H]1O5 | inactive | inactive | inactive | inactive | inactive | inactive | inactive | inactive | inactive | inactive | inactive | inactive | inactive | inactive | inactive | inactive | inactive | inactive | inactive | inactive |
| CCCC(C)(COC(N)=O)COC(=O)NC1CC1 (stereo not given) | inactive | inactive | inactive | inactive | inactive | inactive | inactive | inactive | inactive | inactive | inactive | inactive | inactive | inactive | inactive | inactive | inactive | inactive | inactive | inactive |
| O=C(CS(=O)C(c1ccccc1)c1ccccc1)NO (stereo not given) | inactive | inactive | inactive | inactive | inactive | inactive | inactive | inactive | inactive | inactive | inactive | inactive | inactive | inactive | inactive | inactive | inactive | inactive | inactive | inactive |
